PubChem BioAssay AID1159580 (chemical genetic matrix, 2015)
Screen size: about 5,500 compounds; about 2,000 (36%) were called active. Roughly 18% stayed inconclusive and do not appear here. No stated cut-off is given here; in the data, active means normalized growth mostly below about 0.91 (no sharp cut-off); inconclusive means no clear call, values can overlap the other calls; inactive means mostly above about 0.92. Some of the results follow.

Test: chemical genetic growth profiling, strain panel (AID 1159580);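 further: tested at 20 µM; growth read once vehicle control cultures reached saturation at 30 °C; 1 = growth at the plate median or of vehicle wells; lower values mean less growth of the strain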
Details: growth OD

Measured: normalized growth

CNC(=O)Oc1cccc2c1OC(C)(C)O2
inactive: S. cerevisiae deletion strains, locus YJR043C, strain POL32, active compounds read low 1.01 | S. cerevisiae deletion strains, locus YJR075W, strain HOC1, active compounds read low 1.01 | S. cerevisiae deletion strains, locus YKL009W, strain mrt4, active compounds read low 1.02 | S. cerevisiae deletion strains, locus YKL068W, active compounds read low 1 | S. cerevisiae deletion strains, locus YKL085W, strain MDH1 (second series), active compounds read low 1 | S. cerevisiae deletion strains, locus YKL085W, strain MDH1, active compounds read low 1 | S. cerevisiae deletion strains, locus YKL160W, strain elf1, active compounds read low 0.994 | S. cerevisiae deletion strains, locus YKL190W, strain CNB1, active compounds read low 1.02 | S. cerevisiae deletion strains, locus YKR001C, strain vps1, active compounds read low 1.01 | S. cerevisiae deletion strains, locus YKR026C, strain gcn3, active compounds read low 1 | S. cerevisiae deletion strains, locus YKR091W, strain srl3, active compounds read low 1 | S. cerevisiae deletion strains, locus YLL001W, strain dnm1, active compounds read low 0.992 | S. cerevisiae deletion strains, locus YLL026W, active compounds read low 0.998 | S. cerevisiae deletion strains, locus YLL041C, strain sdh2, active compounds read low 0.999 | S. cerevisiae deletion strains, locus YLR027C, strain aat2, active compounds read low 0.99 | S. cerevisiae deletion strains, locus YLR039C, strain RIC1, active compounds read low 1.1 | S. cerevisiae deletion strains, locus YLR058C, strain SHM2, active compounds read low 1.02 | S. cerevisiae deletion strains, locus YLR102C, strain apc9, active compounds read low 0.991 | S. cerevisiae deletion strains, locus YLR221C, strain rsa3, active compounds read low 1 | S. cerevisiae deletion strains, locus YLR258W, strain gsy2, active compounds read low 1 | S. cerevisiae deletion strains, locus YLR262C, strain YPT6 (second series), active compounds read low 1.03 | S. cerevisiae deletion strains, locus YLR262C, strain YPT6, active compounds read low 1.14 | S. cerevisiae deletion strains, locus YLR268W, strain sec22, active compounds read low 0.998 | S. cerevisiae deletion strains, locus YLR320W, strain mms22, active compounds read low 0.986 | S. cerevisiae deletion strains, locus YLR330W, strain CHS5, active compounds read low 1.02 | S. cerevisiae deletion strains, locus YLR342W, strain FKS1 (second series), active compounds read low 0.991 | S. cerevisiae deletion strains, locus YLR342W, strain FKS1, active compounds read low 0.997 | S. cerevisiae deletion strains, locus YLR357W, strain rsc2, active compounds read low 1.05 | S. cerevisiae deletion strains, locus YLR370C, strain arc18, active compounds read low 1.01 | S. cerevisiae deletion strains, locus YLR371W, strain rom2, active compounds read low 0.989 | S. cerevisiae deletion strains, locus YLR384C, strain iki3, active compounds read low 1.01 | S. cerevisiae deletion strains, locus YLR418C, strain cdc73, active compounds read low 0.9 | S. cerevisiae deletion strains, locus YML016C, strain PPZ1, active compounds read low 1.02 | S. cerevisiae deletion strains, locus YML032C, strain rad52, active compounds read low 0.992 | S. cerevisiae deletion strains, locus YML120C, strain ndi1, active compounds read low 1.01 | S. cerevisiae deletion strains, locus YML124C, strain tub3, active compounds read low 0.998 | S. cerevisiae deletion strains, locus YMR058W, strain fet3, active compounds read low 0.999 | S. cerevisiae deletion strains, locus YMR078C, strain ctf18, active compounds read low 0.99 | S. cerevisiae deletion strains, locus YMR125W, strain sto1, active compounds read low 1 | S. cerevisiae deletion strains, locus YMR129W, active compounds read low 0.996 | S. cerevisiae deletion strains, locus YMR205C, strain PFK2, active compounds read low 0.976 | S. cerevisiae deletion strains, locus YMR223W, strain ubp8, active compounds read low 0.985 | S. cerevisiae deletion strains, locus YMR231W, strain pep5, active compounds read low 0.995 | S. cerevisiae deletion strains, locus YMR263W, strain SAP30, active compounds read low 1.02 | S. cerevisiae deletion strains, locus YMR307W, strain GAS1, active compounds read low 1.05 | S. cerevisiae deletion strains, locus YNL067W, strain RPL9B, active compounds read low 1.02 | S. cerevisiae deletion strains, locus YNL071W, strain lat1, active compounds read low 1 | S. cerevisiae deletion strains, locus YNL128W, strain TEP1, active compounds read low 1.03 | S. cerevisiae deletion strains, locus YNL153C, strain GIM3, active compounds read low 1.01 | S. cerevisiae deletion strains, locus YNL209W, strain ssb2, active compounds read low 0.996 | S. cerevisiae deletion strains, locus YNL233W, strain BNI4, active compounds read low 1.02 | S. cerevisiae deletion strains, locus YNL248C, strain rpa49, active compounds read low 0.991 | S. cerevisiae deletion strains, locus YNL250W, strain rad50, active compounds read low 0.997 | S. cerevisiae deletion strains, locus YNL271C, strain bni1, active compounds read low 1 | S. cerevisiae deletion strains, locus YNL298W, strain CLA4, active compounds read low 0.998 | S. cerevisiae deletion strains, locus YNL307C, strain MCK1, active compounds read low 0.984 | S. cerevisiae deletion strains, locus YNL322C, strain KRE1 (second series), active compounds read low 0.999 | S. cerevisiae deletion strains, locus YNL322C, strain KRE1, active compounds read low 1.02 | S. cerevisiae deletion strains, locus YNR049C, strain mso1, active compounds read low 1 | S. cerevisiae deletion strains, locus YNR052C, strain pop2, active compounds read low 0.996 | S. cerevisiae deletion strains, locus YOL006C, strain TOP1, active compounds read low 1.02 | S. cerevisiae deletion strains, locus YOL012C, strain htz1 1.24 | S. cerevisiae deletion strains, locus YOL147C, strain pex11, active compounds read low 0.993 | S. cerevisiae deletion strains, locus YOR001W, strain rrp6, active compounds read low 0.981 | S. cerevisiae deletion strains, locus YOR061W, strain CKA2, active compounds read low 1.02 | S. cerevisiae deletion strains, locus YOR069W, strain VPS5, active compounds read low 1.01 | S. cerevisiae deletion strains, locus YOR070C, strain gyp1, active compounds read low 0.991 | S. cerevisiae deletion strains, locus YOR080W, strain dia2, active compounds read low 1 | S. cerevisiae deletion strains, locus YOR083W, strain WHI5, active compounds read low 1 | S. cerevisiae deletion strains, locus YOR106W, strain vam3, active compounds read low 0.987 | S. cerevisiae deletion strains, locus YOR136W, strain idh2, active compounds read low 0.983 | S. cerevisiae deletion strains, locus YOR144C, strain elg1, active compounds read low 0.999 | S. cerevisiae deletion strains, locus YOR184W, strain ser1, active compounds read low 1.01 | S. cerevisiae deletion strains, locus YOR265W, strain rbl2, active compounds read low 1.01 | S. cerevisiae deletion strains, locus YOR270C, strain vph1, active compounds read low 0.953 | S. cerevisiae deletion strains, locus YOR290C, strain snf2, active compounds read low 0.959 | S. cerevisiae deletion strains, locus YOR316C, strain cot1, active compounds read low 0.995 | S. cerevisiae deletion strains, locus YPL051W, strain arl3, active compounds read low 0.997 | S. cerevisiae deletion strains, locus YPL055C, strain LGE1, active compounds read low 1.03 | S. cerevisiae deletion strains, locus YPL078C, strain atp4, active compounds read low 0.988 | S. cerevisiae deletion strains, locus YPL106C, strain sse1, active compounds read low 1.08 | S. cerevisiae deletion strains, locus YPL240C, strain hsp82, active compounds read low 1 | S. cerevisiae deletion strains, locus YPL241C, strain CIN2, active compounds read low 1.02 | S. cerevisiae deletion strains, locus YPR119W, strain clb2, active compounds read low 0.993 | S. cerevisiae deletion strains, locus YPR141C, strain kar3, active compounds read low 0.993 | S. cerevisiae deletion strains, locus YPR163C, strain tif3, active compounds read low 0.988 | S. cerevisiae deletion strains, locus YPR167C, strain met16, active compounds read low 0.993 | S. cerevisiae deletion strains, strain wtn01, active compounds read low 0.99 | S. cerevisiae strains, strain wild type, active compounds read low 1.01
